Data from ChEMBL document CHEMBL1961873, “Compounds: GSK PKIS; Assays: Nanosyn kinase panel” (2012).

Columns and labels:
[1] = biological target: T1, 3-phosphoinositide-dependent protein kinase 1 (Homo sapiens) (UniProt O15530); conditions: at 0.1 µM;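 also: values are mean inhibition of PDK1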
T1 sequence (whole entry): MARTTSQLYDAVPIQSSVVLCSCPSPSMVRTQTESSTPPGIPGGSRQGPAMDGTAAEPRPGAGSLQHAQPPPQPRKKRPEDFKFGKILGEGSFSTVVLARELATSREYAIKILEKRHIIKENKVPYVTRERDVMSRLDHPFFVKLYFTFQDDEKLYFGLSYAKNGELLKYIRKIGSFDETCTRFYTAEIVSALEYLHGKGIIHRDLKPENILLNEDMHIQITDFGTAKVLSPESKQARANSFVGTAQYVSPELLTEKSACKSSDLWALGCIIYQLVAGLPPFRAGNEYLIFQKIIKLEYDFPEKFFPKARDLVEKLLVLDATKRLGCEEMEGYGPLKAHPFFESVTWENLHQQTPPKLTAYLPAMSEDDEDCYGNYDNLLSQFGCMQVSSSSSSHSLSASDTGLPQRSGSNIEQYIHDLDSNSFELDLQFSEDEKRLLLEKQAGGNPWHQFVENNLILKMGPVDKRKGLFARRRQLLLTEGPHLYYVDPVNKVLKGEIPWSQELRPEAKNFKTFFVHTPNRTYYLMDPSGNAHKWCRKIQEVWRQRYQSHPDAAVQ

[2] = biological target: cAMP-dependent protein kinase catalytic subunit alpha (Homo sapiens) (UniProt P17612); conditions: at 0.1 µM
[3] = biological target: cAMP-dependent protein kinase catalytic subunit alpha (Homo sapiens) (UniProt P17612); conditions: at 1 µM
[4] = biological target: Protein kinase C alpha type (Homo sapiens) (UniProt P17252); conditions: at 0.1 µM
[5] = biological target: Protein kinase C alpha type (Homo sapiens) (UniProt P17252); conditions: at 1 µM
[6] = biological target: Protein kinase C beta type (Homo sapiens) (UniProt P05771); conditions: at 0.1 µM
Protein kinase C beta type (Homo sapiens), sequence (P05771 2-671 limits assumed): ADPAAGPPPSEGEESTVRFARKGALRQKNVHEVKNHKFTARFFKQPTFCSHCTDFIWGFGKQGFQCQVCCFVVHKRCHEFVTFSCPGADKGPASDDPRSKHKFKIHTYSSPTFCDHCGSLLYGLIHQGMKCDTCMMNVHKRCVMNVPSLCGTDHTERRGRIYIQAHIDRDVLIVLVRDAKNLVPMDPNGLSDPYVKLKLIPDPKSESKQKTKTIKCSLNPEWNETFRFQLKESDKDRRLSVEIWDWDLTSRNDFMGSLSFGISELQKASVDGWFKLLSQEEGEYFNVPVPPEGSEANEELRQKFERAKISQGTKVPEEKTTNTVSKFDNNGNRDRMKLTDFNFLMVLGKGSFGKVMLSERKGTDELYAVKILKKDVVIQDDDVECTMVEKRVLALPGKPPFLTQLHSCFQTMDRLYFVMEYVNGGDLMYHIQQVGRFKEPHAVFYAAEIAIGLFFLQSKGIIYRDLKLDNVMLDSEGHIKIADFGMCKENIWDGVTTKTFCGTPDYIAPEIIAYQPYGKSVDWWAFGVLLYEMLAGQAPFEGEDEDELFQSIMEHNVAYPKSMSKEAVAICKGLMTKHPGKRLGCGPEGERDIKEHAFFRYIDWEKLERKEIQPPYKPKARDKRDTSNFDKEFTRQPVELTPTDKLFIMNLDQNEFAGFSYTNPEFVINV

[7] = biological target: Protein kinase C beta type (Homo sapiens) (UniProt P05771); conditions: at 1 µM
[8] = biological target: Protein kinase C eta type (Homo sapiens) (UniProt P24723); conditions: at 0.1 µM
Protein kinase C eta type (Homo sapiens), sequence (P24723 whole entry): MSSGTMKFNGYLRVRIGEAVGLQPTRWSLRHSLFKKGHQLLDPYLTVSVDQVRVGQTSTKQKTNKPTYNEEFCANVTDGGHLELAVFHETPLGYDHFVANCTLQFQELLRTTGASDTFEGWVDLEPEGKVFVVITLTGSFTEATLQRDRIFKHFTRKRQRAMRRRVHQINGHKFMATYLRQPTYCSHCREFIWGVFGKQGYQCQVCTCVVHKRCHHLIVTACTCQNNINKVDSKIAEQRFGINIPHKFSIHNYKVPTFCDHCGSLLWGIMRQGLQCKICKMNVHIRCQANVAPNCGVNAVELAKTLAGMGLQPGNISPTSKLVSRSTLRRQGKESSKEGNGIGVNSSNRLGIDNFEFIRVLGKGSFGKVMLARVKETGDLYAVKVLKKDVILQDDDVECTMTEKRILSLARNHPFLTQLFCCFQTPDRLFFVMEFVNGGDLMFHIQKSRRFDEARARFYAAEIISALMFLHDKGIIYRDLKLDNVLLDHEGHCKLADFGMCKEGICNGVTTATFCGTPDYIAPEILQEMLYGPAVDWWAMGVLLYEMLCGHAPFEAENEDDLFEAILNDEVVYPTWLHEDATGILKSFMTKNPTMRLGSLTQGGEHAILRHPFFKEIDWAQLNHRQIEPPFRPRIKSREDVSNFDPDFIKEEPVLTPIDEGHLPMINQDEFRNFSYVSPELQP

[9] = biological target: Protein kinase C eta type (Homo sapiens) (UniProt P24723); conditions: at 1 µM
[10] = biological target: Protein kinase C gamma type (Homo sapiens) (UniProt P05129); conditions: at 0.1 µM;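 also: values are mean percent inhibition of PKC gamma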

SMILES	inhibition [1]	inhibition [2]	inhibition [3]	inhibition [4]	inhibition [5]	inhibition [6]	inhibition [7]	inhibition [8]	inhibition [9]	inhibition [10]
Oc1cccc(-c2nc(-c3ccccc3)[nH]c2-c2ccncc2)c1	4.03%	2.46%	6.88%	0.69%	3.01%	2.07%	8.23%	2.41%	9.76%	2.86%
Cc1ccc2c(c1)/C(=N/Nc1ccc(S(N)(=O)=O)cc1)C(=O)N2	0.19%	0.27%	1.28%	0.13%	-0.36%	-0.92%	0.39%	-0.77%	-1.47%	-1.71%
COc1cc(/C=N/Nc2ncnc3c2cnn3C(C)C)ccc1O	5.59%	1.05%	3.87%	0.6%	2.74%	0.72%	3.01%	0.82%	3.21%	-1.82%
Cc1ccc(Nc2ccnc(Nc3cccc(C(N)=O)c3)n2)cc1O	2.89%	-1.93%	-0.05%	-1.9%	8.24%	0.32%	4.35%	6.2%	4.32%	4.85%
Nc1ccc(C#Cc2cncnc2Nc2ccc(OCc3cccc(F)c3)c(Cl)c2)cc1	-0.28%	3.59%	2.77%	0.42%	1.03%	1.2%	2.03%	4.79%	2.72%	-0.9%
CCn1c(-c2nonc2N)nc2ccc(F)cc21	-0.67%	2.75%	6.34%	1%	1.33%	2.61%	15.6%	6.39%	26.6%	4.75%
Nc1nccc(-c2c(-c3ccc(F)cc3)ncn2CCCN2CCOCC2)n1	0.38%	3.31%	9.33%	0.84%	4.5%	1.5%	7.05%	4.26%	7.49%	3.25%
C[C@@H](Oc1cc(-n2cnc3ccc(OCC4CCN(C)CC4)cc32)sc1C(N)=O)c1ccccc1C(F)(F)F	0.45%	-0.41%	1.15%	0.1%	9.63%	0.2%	5.91%	-5.73%	5.16%	3.29%
Cc1ccc2c(-c3ccnc(Nc4cccc(C(F)(F)F)c4)n3)c(-c3ccccc3)nn2n1	0.65%	2.43%	4.26%	1.57%	10.6%	0.54%	3.6%	5.12%	4.11%	-1.08%
CCOc1nccc2c1nc(-c1nonc1N)n2CC	1.85%	3.12%	9.17%	-0.03%	1.03%	11.6%	39.7%	7.44%	24.1%	3.01%
O=C1Nc2ccccc2/C1=C/Nc1ccc2[nH]c(=O)[nH]c2c1	9.34%	2.27%	4.1%	0.57%	2.34%	0.19%	4.33%	3.3%	3.84%	2.03%
Cc1ccc(NC(=O)CC2CC2)cc1-c1ccc(C(=O)NCC2CC2)cc1	1.84%	1.31%	0.41%	0.78%	1.96%	-0.34%	2.08%	3.52%	4.84%	2.09%
NS(=O)(=O)c1ccc(N/N=C2\C(=O)Nc3ccc(Cl)cc32)cc1	2.36%	3.49%	4.12%	0.69%	1.45%	1.35%	2.75%	4.13%	4.71%	-1.84%
NC(=O)c1cccc(Nc2nccc(Nc3cccc(F)c3)n2)c1	-1.35%	1.44%	0.76%	0.15%	4.54%	-2.22%	-5.72%	1.84%	2.62%	2.94%
CN(C)C(=O)O[C@H]1CN[C@H](C#Cc2cc3ncnc(Nc4ccc(OCc5cccc(F)c5)c(Cl)c4)c3s2)C1	1.92%	2.32%	4.73%	0.57%	-0.37%	-1.06%	0.39%	1.05%	1.68%	3.2%
CN(C)C(=O)O[C@@H]1CN[C@@H](C#Cc2cc3ncnc(Nc4ccc(OCc5cccc(F)c5)c(Cl)c4)c3s2)C1	0.77%	0.67%	1.2%	0.33%	1.13%	-1.27%	2.12%	4.86%	1.38%	-1.57%
COC(=O)c1ccc2c(c1)C(=Cc1cc(Br)c(O)c(Br)c1)C(=O)N2	-0.14%	1.68%	0.85%	0.87%	2.31%	-0.23%	-0.51%	2.26%	3.91%	1.07%

SMILES	inhibition [1]	inhibition [2]	inhibition [3]	inhibition [4]	inhibition [5]	inhibition [6]	inhibition [7]	inhibition [8]	inhibition [9]	inhibition [10]
C[C@@H](Oc1cc(-n2cnc3ccc(OC[C@@H](O)CO)cc32)sc1C(N)=O)c1ccccc1Cl	0.22%	-0.26%	-0.61%	-0.25%	3.02%	-0.38%	1.7%	0.53%	0.23%	-1.57%
NS(=O)(=O)c1cccc(Nc2cc(-c3ccc(F)cc3)n[nH]2)c1	0.96%	5.01%	6.49%	0.02%	1.69%	2.83%	6%	2.29%	5.6%	4.38%
CS(=O)(=O)CCNCc1nc(-c2ccc3ncnc(Nc4ccc(OCc5cccc(C(F)(F)F)c5)cc4)c3c2)cs1	0.07%	1.46%	0.51%	-0.15%	-0.72%	0.26%	1.43%	3.05%	2.2%	0.96%
FC(F)(F)c1ccc(-c2nn3ncccc3c2-c2ccnc(Nc3ccc4c(c3)OCCO4)n2)cc1	1.11%	6.1%	6.96%	0.99%	1.28%	8.14%	11.9%	1.27%	6.69%	5.17%
COc1cc2ncn(-c3cc(OCc4ccccc4S(C)(=O)=O)c(C#N)s3)c2cc1OC	5.59%	2.29%	3.77%	1.33%	2.72%	2.71%	5.16%	0.91%	-1.63%	1.77%
O=C(Nc1ccc(Oc2ccc3[nH]c(NC(=O)c4ccco4)nc3c2)cc1)Nc1cc(C(F)(F)F)ccc1F	2.37%	-0.33%	0.09%	-3.29%	-2.22%	-0.09%	-1.32%	1.15%	-0.71%	2.16%
Cc1cc(-c2ccccn2)cc(C)c1/C=C/c1cncc(-c2nn[nH]n2)c1	-0.5%	1.63%	1.8%	0.99%	3.52%	0.54%	0.37%	2.25%	5.16%	1.57%
CN1CCN(C(=O)c2ccc(NC(=O)Nc3ccc(N(C)c4ccnc(Nc5ccc(CS(C)(=O)=O)cc5)n4)cc3)cc2)CC1	1.6%	1.2%	4.5%	-0.39%	0.75%	0.01%	2.15%	3.18%	2.34%	2.19%
COc1cccc(-n2ncc3c(N/N=C/c4ccc(S(C)(=O)=O)cc4)ncnc32)c1	2.37%	-3.29%	-0.93%	-3.07%	-0.59%	2.22%	7.27%	1.23%	2.85%	1.86%
Cc1ccc2c(-c3ccnc(Nc4ccc5c(c4)OCCO5)n3)c(-c3ccc(C(F)(F)F)cc3)nn2n1	-0.78%	4.47%	7.16%	0.21%	1.55%	2.2%	2.03%	0.94%	3.26%	1.27%
COc1cccc(-n2ncc3c(N/N=C/c4ccc(C)cc4)ncnc32)c1	0.64%	3.22%	2.93%	0.52%	1.66%	0.67%	1.01%	5.56%	4.73%	2.06%
CN(C)c1cc2c(Nc3ccc4c(cnn4Cc4ccccc4)c3)ncnc2cn1	2.47%	1.45%	1.92%	-0.01%	0.82%	0.49%	1.62%	-1.26%	1.17%	0.1%
CCS(=O)(=O)c1ccc(OC)c(Nc2nccc(N(C)c3ccc4c(C)n[nH]c4c3)n2)c1	-0.7%	2.41%	0.84%	0.55%	1.48%	0.4%	-2.93%	3.8%	6.38%	0.63%
Cc1ccc(C(=O)NC2CC2)cc1-c1ccc2[nH]ncc2c1	-3.15%	-2.46%	0.47%	-0.47%	0.07%	-0.41%	-0.31%	-4.21%	-3.72%	-0.11%
NS(=O)(=O)c1ccc(NC=C2C(=O)Nc3ccc4ncsc4c32)cc1	30.1%	2.64%	11.8%	1.14%	8.8%	0.12%	2.75%	6.21%	4.18%	3.84%
COC(=O)c1cncc(/C=C/c2c(C)cc(O)cc2C)c1	-0.19%	1.8%	2.3%	0.98%	1.39%	0.78%	2.09%	4.57%	5.34%	6.64%
CN(C)CCCn1c(-c2nonc2N)nc2cnccc21	1.51%	2.1%	3.18%	0.8%	3.62%	1.86%	14.5%	6.38%	10%	4.42%
